Experimental data published in the supplement of paper PMC11732987, “Enantioselective OTUD7B fragment discovery through chemoproteomics screening and high-throughput optimisation” (Communications Chemistry, 2025).

Experiments:
Test in all cases: log2 ratio of Biotin-Ahx-Ub-VS probe labelling (fragment/DMSO); higher = less target engagement (more negative = stronger competition), active = hit call of the paper (q ≤ 0.05, log2 ratio ≤ -1)
Conditions in all cases: compound concentration: 200 uM; treatment time: 3 h
USP16 = USP16 (UniProt Q9Y5T5)
Sequence of USP16 (Q9Y5T5 whole entry, looked up, the tested form may be a part): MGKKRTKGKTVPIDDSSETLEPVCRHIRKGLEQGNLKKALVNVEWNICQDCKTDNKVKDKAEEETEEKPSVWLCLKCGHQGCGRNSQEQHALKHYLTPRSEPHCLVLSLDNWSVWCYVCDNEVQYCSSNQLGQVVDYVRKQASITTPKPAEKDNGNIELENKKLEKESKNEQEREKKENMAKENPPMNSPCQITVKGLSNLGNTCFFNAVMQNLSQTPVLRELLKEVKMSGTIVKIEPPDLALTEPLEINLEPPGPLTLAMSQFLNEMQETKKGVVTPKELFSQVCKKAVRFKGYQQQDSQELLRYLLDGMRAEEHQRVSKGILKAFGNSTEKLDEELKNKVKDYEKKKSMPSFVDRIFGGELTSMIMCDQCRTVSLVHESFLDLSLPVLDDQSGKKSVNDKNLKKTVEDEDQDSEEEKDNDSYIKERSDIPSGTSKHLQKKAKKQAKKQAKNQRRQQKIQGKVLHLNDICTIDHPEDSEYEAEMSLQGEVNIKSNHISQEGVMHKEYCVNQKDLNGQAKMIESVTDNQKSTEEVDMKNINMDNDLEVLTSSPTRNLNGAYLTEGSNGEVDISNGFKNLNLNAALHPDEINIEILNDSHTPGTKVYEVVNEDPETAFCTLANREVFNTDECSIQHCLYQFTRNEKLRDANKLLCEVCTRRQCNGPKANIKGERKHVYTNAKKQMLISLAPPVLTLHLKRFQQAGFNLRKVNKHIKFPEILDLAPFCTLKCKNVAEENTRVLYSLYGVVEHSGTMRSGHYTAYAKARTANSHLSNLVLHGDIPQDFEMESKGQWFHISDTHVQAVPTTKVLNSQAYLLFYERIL
How it was run: (§1)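 HEK293T lysate in Tris/CHAPS/IGEPAL buffer with protease inhibitors (495 µg per sample) was given fragment at 200 µM or vehicle for 3 h, in triplicate. It then received Biotin-Ahx-Ub-VS at 0.5 µM final for 1 h. Labelled DUBs were NeutrAvidin-enriched, digested with LysC and trypsin, and run by diaPASEF LC-MS/MS. Values are average log2 fragment/vehicle ratios by unpaired t-test on global-median-normalised Spectronaut quantities of proteins with ≥2 unique peptides.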

USP19 = molecular target: T1, USP19 (UniProt O94966)
T1 sequence (whole entry): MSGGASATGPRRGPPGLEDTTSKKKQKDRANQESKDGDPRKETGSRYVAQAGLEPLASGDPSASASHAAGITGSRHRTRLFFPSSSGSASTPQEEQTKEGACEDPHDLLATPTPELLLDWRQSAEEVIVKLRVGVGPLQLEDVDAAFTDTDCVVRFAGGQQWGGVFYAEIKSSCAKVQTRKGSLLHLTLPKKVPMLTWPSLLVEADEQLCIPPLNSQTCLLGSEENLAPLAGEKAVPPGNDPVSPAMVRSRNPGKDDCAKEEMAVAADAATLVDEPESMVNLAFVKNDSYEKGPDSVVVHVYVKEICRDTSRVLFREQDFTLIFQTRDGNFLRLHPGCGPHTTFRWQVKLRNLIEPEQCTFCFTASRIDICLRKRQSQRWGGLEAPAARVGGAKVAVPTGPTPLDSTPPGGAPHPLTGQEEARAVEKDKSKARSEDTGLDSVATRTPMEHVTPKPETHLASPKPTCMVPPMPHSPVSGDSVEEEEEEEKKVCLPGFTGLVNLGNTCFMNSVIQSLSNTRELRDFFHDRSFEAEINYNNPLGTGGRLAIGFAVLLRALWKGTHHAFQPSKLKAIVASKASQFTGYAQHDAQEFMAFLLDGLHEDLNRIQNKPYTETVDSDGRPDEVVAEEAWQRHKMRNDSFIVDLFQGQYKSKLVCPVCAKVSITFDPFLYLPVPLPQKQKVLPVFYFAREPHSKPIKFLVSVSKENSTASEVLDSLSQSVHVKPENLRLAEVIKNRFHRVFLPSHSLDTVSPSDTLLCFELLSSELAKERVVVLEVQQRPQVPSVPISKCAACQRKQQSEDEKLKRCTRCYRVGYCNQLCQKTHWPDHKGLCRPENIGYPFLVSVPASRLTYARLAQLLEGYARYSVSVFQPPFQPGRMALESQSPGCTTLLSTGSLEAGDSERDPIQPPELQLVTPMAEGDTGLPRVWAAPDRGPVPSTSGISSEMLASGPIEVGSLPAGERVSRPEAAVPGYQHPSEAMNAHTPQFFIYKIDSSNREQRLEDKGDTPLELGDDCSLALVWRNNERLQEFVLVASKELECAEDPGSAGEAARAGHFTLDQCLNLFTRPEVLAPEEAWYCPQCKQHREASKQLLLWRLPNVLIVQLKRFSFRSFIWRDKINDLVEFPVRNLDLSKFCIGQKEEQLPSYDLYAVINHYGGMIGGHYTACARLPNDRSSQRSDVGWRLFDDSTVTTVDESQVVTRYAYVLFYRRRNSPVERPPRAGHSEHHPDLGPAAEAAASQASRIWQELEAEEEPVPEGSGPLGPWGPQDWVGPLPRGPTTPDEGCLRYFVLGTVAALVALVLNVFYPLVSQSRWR
How it was run: as §1

USP24 = USP24 (UniProt Q9UPU5)
Sequence of USP24 (Q9UPU5 whole entry): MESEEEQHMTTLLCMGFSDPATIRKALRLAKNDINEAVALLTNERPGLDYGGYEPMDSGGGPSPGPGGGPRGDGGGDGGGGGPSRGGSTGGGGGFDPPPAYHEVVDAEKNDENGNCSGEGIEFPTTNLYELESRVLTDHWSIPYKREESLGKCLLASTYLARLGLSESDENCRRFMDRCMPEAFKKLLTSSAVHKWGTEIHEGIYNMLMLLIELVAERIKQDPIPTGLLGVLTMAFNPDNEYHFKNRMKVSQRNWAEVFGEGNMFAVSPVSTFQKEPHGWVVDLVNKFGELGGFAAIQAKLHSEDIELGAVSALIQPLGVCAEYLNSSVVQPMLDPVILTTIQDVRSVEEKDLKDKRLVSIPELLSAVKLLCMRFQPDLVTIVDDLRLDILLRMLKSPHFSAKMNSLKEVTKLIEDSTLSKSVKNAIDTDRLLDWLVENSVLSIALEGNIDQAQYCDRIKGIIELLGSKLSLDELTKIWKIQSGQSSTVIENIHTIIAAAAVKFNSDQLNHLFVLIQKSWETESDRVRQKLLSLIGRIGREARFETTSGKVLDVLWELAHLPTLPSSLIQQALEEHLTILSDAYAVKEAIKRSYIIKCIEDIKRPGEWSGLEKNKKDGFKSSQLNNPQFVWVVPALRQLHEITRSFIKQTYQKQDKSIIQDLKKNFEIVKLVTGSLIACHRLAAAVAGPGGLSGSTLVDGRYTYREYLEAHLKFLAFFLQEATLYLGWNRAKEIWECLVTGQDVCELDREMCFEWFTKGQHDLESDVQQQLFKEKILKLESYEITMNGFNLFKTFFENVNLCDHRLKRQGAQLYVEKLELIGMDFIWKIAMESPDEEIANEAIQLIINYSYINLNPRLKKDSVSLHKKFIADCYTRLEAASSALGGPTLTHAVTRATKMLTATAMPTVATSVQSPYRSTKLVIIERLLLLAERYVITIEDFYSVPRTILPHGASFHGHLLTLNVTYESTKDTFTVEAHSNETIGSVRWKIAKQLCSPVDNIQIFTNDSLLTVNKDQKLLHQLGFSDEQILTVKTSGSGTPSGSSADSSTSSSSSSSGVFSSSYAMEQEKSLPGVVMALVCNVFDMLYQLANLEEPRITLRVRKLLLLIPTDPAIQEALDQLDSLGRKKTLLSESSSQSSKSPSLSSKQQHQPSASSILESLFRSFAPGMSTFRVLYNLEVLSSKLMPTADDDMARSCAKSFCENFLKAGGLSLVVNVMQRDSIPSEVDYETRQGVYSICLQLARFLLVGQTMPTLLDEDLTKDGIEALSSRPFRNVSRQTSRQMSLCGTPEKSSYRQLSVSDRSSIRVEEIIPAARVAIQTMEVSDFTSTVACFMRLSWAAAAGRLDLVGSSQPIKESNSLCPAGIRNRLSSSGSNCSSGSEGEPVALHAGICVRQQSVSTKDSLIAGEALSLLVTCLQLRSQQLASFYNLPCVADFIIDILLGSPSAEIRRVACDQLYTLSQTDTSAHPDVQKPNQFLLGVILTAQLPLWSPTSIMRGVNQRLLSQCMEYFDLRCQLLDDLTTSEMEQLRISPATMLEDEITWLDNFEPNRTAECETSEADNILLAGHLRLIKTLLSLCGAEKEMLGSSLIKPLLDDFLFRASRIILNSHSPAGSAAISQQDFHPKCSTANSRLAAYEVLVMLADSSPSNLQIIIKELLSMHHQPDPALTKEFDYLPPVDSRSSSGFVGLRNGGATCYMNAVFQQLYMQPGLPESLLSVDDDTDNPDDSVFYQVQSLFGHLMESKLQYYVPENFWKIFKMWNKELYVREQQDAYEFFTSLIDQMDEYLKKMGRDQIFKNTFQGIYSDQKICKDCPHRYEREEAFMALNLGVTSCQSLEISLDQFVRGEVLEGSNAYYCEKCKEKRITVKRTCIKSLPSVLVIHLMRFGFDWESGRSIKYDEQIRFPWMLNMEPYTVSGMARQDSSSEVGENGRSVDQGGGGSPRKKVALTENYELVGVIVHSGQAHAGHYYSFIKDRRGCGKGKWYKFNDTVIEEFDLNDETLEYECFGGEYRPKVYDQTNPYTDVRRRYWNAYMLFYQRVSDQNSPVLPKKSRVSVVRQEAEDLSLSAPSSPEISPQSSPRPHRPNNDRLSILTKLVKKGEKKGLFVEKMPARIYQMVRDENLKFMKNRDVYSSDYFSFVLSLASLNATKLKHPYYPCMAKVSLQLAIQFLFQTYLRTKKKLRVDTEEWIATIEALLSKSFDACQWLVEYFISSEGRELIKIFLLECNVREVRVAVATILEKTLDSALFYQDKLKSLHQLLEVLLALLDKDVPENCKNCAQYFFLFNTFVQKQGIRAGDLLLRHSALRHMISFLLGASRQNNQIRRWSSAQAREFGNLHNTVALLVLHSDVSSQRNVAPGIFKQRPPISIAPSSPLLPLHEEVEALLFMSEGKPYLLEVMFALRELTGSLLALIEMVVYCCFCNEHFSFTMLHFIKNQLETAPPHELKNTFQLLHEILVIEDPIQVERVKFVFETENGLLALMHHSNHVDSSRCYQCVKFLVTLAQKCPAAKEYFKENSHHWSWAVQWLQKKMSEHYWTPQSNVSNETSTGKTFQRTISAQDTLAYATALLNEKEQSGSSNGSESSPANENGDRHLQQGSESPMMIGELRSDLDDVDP
How it was run: as §1

USP25 = molecular target: T2, USP25 (UniProt Q9UHP3)
T2 sequence (whole entry): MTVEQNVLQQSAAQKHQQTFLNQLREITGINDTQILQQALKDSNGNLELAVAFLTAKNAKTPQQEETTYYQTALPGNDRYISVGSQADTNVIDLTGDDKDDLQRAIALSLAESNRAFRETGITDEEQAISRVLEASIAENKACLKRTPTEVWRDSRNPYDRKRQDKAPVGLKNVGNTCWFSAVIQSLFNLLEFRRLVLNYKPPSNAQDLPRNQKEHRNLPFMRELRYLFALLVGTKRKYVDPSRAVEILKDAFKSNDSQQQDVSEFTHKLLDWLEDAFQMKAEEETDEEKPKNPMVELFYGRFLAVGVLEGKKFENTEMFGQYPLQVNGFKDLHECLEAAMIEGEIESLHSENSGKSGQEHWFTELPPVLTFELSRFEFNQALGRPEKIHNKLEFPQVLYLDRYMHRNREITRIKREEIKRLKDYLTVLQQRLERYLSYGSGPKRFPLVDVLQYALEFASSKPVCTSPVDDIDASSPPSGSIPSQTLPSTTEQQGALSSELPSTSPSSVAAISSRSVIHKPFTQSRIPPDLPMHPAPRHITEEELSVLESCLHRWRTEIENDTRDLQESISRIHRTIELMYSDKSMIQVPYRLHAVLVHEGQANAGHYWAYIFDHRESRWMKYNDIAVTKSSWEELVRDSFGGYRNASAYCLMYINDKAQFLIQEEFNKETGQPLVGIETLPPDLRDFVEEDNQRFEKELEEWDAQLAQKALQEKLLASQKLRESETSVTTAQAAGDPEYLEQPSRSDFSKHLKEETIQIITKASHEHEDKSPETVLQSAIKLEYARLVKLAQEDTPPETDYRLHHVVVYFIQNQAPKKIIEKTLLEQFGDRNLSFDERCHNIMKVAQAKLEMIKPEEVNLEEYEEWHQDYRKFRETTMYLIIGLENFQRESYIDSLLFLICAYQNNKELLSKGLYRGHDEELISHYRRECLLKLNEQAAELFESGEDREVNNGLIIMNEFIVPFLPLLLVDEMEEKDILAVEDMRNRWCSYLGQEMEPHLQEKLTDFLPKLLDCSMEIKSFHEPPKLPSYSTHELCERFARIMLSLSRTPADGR
How it was run: as §1

USP28 = molecular target: T3, USP28 (UniProt Q96RU2)
T3 sequence (whole entry): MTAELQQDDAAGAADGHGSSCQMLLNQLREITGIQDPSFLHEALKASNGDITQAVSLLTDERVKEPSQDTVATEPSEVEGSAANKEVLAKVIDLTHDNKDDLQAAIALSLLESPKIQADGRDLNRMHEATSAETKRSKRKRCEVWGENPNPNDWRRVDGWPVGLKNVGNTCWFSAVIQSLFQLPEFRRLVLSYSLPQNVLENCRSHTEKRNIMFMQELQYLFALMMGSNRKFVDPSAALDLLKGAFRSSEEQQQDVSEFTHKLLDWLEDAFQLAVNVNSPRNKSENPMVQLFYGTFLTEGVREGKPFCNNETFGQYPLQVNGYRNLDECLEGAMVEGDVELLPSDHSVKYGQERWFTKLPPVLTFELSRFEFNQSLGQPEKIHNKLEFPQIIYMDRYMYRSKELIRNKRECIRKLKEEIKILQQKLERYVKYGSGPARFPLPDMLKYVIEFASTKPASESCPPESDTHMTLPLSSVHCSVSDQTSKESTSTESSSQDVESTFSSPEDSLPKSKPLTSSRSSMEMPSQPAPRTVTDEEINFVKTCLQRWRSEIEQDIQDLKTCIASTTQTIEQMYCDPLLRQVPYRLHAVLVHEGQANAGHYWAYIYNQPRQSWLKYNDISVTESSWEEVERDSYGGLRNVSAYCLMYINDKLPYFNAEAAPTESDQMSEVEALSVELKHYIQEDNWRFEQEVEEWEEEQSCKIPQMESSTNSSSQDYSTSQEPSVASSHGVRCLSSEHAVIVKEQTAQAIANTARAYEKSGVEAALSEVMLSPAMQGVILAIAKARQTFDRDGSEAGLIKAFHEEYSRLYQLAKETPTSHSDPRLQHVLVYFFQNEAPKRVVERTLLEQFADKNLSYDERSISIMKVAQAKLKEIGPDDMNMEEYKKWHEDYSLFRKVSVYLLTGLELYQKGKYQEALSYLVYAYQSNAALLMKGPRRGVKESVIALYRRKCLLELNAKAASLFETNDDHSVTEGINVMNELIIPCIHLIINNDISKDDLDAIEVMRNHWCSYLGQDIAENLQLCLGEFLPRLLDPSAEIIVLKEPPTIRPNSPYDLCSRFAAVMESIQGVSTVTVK
How it was run: as §1

Measured: log2 ratio of Biotin-Ahx-Ub-VS probe labelling

O=C(CCl)Nc1cccc(NC(=O)c2ccccc2)c1
inactive: USP16 0.163 | USP19 0.0261 | USP24 0.05 | USP25 -0.383 | USP28 -0.173
